Assay results published in PubChem BioAssay (NCATS).
Inconclusive results are not listed. Entries that show only a call come without a potency. The source made the active and inactive calls. Calls come from the whole dose curve; as a rule, active = well fitted cell-killing curve with a large enough effect; inconclusive = small, poorly fitted or top-dose-only effect; inactive = no such curve, though single readings can be large or run the other way.

assay: Quantitative High-Throughput drug screen in 47 multiple myeloma cell lines against the NCATS MIPE library collection: JIM3_ECACC cell viability assay (AID 1918963; note: nearly all actives have a fitted effect of over 35% in size); details: JIM3 myeloma viability, CellTiter-Glo ATP, 48 h; series mostly up to 45.8 µM
From the text: PI: Beverly A. Mock Ph.D.
Laboratory of Cancer Biology and Genetics,
Center for Cancer Research, National Cancer Institute,
National Institute of Health, Bethesda, Maryland
Drug resistance and disease progression are common in multiple myeloma (MM) patients, underscoring the need for new therapeutic combinations. […] We hypothesized that effective combinations would reduce MYC expression and enhance p16 activity. […] These preclinical data identify potentially useful drug combinations for evaluation in drug-resistant MM and reveal potential mechanisms of combined drug sensitivity.
Described herein is the primary MIPE qHTS used to cherrypick compounds. Validated compounds were then further tested for potential synergistic activiy.
[1] Peat TJ, Gaikwad SM, Dubois W, Gyabaah-Kessie N, Zhang S, Gorjifard S, Phyo Z, Andres M, Hughitt VK, Simpson RM, Miller MA, Girvin AT, Taylor A, Williams D, D'Antonio N, Zhang Y, Rajagopalan A, Flietner E, Wilson K, Zhang X, Shinn P, Klumpp-Thomas C, McKnight C, Itkin Z, Chen L, Kazandijian D, Zhang J, Michalowski AM, Simmons JK, Keats J, Thomas CJ, Mock BA. Drug combinations identified by high-throughput screening promote cell cycle transition and upregulate Smad pathways in myeloma. Cancer Lett. 2023 Aug 1;568:216284. doi: 10.1016/j.canlet.2023.216284. Epub 2023 Jun 24. PMID: 37356470; PMCID: PMC10408729.
SEQUENCE No. (e.g., 1, 2, 3, etc.); […] (e.g., Cells, Incubation, Reagent, etc.); VALUE and DESCRIPTION.
1; Cells; 5 uL; white, solid bottom 1536-well Greiner assay plate.
2; Compounds; 23 nL; Kalypsis pin tool (Wako USA) equipped with a 1536-well pin head to transfer to the assay plates.
3; Incubation; 48 hours; 37C incubation.
4; Reagent;5uL; CellTiter Glo (Promega).
5; Detector; 425V; Luminescence; Viewlux PerkinElmer.
NOTES (numbers refer to Sequence numbers above)
1. The cell-based screening methods employed in this study were like those previously published. Briefly, the corresponding myeloma cell lines were screened in 1,536-well plates with 500 cells, 5-uL per well for inhibition of cell viability (assessed by measuring ATP levels with CellTiterGlo).
2. NCATS MIPE 4.0 library of approved and investigational drugs were added using the Kalypsis pin tool. Wells treated with DMSO only for 100% viability and media only wells for 0% viability were used as controls.
3. The assay plates were covered and incubated for 48 hours in a 37C, 5% CO2 incubator with controlled humidity.
4. After 48 hours, CellTilter-GloTM luminescent substrate mix (Promega) reagent was added to the assay plate and plates we incubated for 5 min at room temperature.
5. Signal was measured as median relative luminescence units on a ViewLux (PerkinElmer) multiplate reader.
[1] Heske CM, Davis MI, Baumgart JT, Wilson K, Gormally MV, Chen L, Zhang X, Ceribelli M, Duveau DY, Guha R, Ferrer M, Arnaldez FI, Ji J, Tran HL, Zhang Y, Mendoza A, Helman LJ, Thomas CJ. Matrix Screen Identifies Synergistic Combination of PARP Inhibitors and Nicotinamide Phosphoribosyltransferase (NAMPT) Inhibitors in Ewing Sarcoma. Clin Cancer Res. 2017 Dec 1;23(23):7301-7311. doi: 10.1158/1078-0432.CCR-17-1121. Epub 2017 Sep 12. PMID: 28899971; PMCID: PMC6636827.
Potency is the fitted concentration of half-maximal effect.

Q: Which Potency does the source give for O=C(Oc1ccc([N+](=O)[O-])cc1)N1CCN(Cc2cccc(Oc3ccccc3)c2)CC1 here?
A: Its Potency is “inactive”.

Q: For CN[C@@H]1Cc2cccc3[nH]c(=O)n(c23)C1, which Potency is on record?
A: The Potency was “inactive”.

Q: Which Potency does the source give for COC1=CC(C)=C[C@@H](C)[C@@H](O)[C@@H](C)CC(C)=CC=C[C@H](OC)[C@H]([C@@H](C)[C@@H](O)[C@H](C)[C@@]2(O)C[C@@H](O)[C@H](C)[C@@H](C(C)C)O2)OC1=O here?
A: Its Potency is 5.3 nM (active).

Q: Which Potency does the source give for CC(C)[C@]12O[C@@H]1[C@@H]1O[C@]13[C@]1(O[C@H]1C[C@@H]1C4=C(CC[C@@]13C)C(=O)OC4)[C@H]2O here?
A: The Potency was “inactive”.

Q: With COCC1(CO)C(=O)C2CCN1CC2 (stereo not given) as the compound, how does the Potency read?
A: Its Potency is 18700 nM (active).

Q: With C=C[C@@H]1CN2CCC1C[C@H]2[C@H](O)c1ccnc2ccccc12 (stereo not given in full) as the compound, how does the Potency read?
A: Its Potency is 14800 nM (active).

Q: With COc1ccc(CC2NCCc3cc(OC)c(OC)cc32)cc1OC (stereo not given) as the compound, how does the Potency read?
A: The Potency was “inactive”.

Q: With C[C@]12CCC(=O)C(O)=C1CC[C@@H]1[C@H]3CCC(=O)[C@@]3(C)CC[C@@H]12 as the compound, how does the Potency read?
A: The Potency was “inactive”.

Q: With CC(=Cc1csc(C)n1)[C@@H]1C[C@H]2O[C@]2(C)CCC[C@H](C)[C@@H](O)[C@@H](C)C(=O)C(C)(C)[C@@H](O)CC(=O)O1 as the compound, how does the Potency read?
A: Its Potency is “inactive”.

Q: For N=c1c2c(-c3ccccc3)c(-c3ccccc3)n(Cc3ccccc3)c2ncn1C1CCC(O)CC1 (stereo not given), which Potency is on record?
A: Its Potency is 743 nM (active).

Q: For Cc1ccccc1-n1c(Cn2cnc3c(N)ncnc32)nc2cccc(C)c2c1=O, which Potency is on record?
A: Its Potency is 1050 nM (active).

Q: With CO[C@H]1CCC(O[C@H]2C[C@H]([C@]3(C)CC[C@]4(C[C@H](O)[C@@H](C)[C@@H]([C@@H](C)C=C(C)C(=O)[C@H](C)C[C@H](C)C(=O)O)O4)O3)O[C@]3(O[C@@H]([C@H]4O[C@@](O)(CO)[C@H](C)C[C@H]4C)C[C@H]3C)[C@H]2C)O[C@H]1C (stereo not given in full) as the compound, how does the Potency read?
A: Its Potency is 526 nM (active).

Q: Which Potency does the source give for C[C@H]1CCCC=CC2C[C@H](O)C[C@@H]2[C@H](O)C=CC(=O)O1 (stereo not given in full) here?
A: Its Potency is “inactive”.

Q: With Oc1ccc2c3c1O[C@H]1c4[nH]c5c(c4C[C@@]4(O)[C@@H](C2)N(CC2CC2)CC[C@]314)C[C@@]1(O)[C@H]2Cc3ccc(O)c4c3[C@@]1(CCN2CC1CC1)[C@H]5O4 as the compound, how does the Potency read?
A: The Potency was “inactive”.

Q: Which Potency does the source give for Cc1c(C(=O)Nc2cccc(C(F)(F)F)c2)cc(-c2ccccc2)n1CCCN1CCOCC1 here?
A: Its Potency is 20900 nM (active).

Q: With CCc1c(C(=O)C(N)=O)c2c(OCC(=O)O)cccc2n1Cc1ccccc1 as the compound, how does the Potency read?
A: The Potency was “inactive”.

Q: For CCOC(=O)c1cncn1[C@H](C)c1ccccc1, which Potency is on record?
A: Its Potency is “inactive”.

Q: Which Potency does the source give for CN1[C@H]2CC(O)C[C@H]1[C@H]1O[C@H]12 (stereo not given in full) here?
A: Its Potency is 9350 nM (active).

Q: Which Potency does the source give for COc1cccc2c1[C@]13CCN(CC4CC4)[C@H](C2)[C@]1(OC)CCC(=O)C3 here?
A: The Potency was “inactive”.

Q: Which Potency does the source give for O=C(Oc1ccc([N+](=O)[O-])cc1)N1CCC(C(O)(c2ccc3c(c2)OCO3)c2ccc3c(c2)OCO3)CC1 here?
A: Its Potency is 8330 nM (active).

Q: Which Potency does the source give for C=CCON=C(C[C@H]1O[C@@H]2O[C@]3(C)CC[C@@H]4[C@H](C)CC[C@@H]([C@H]1C)[C@@]24OO3)[C@H]1O[C@@H]2O[C@]3(C)CC[C@H]4[C@H](C)CC[C@@H]([C@@H]1C)[C@@]24OO3 here?
A: Its Potency is 372 nM (active).

Q: Which Potency does the source give for C[C@@H]1O[C@@H](O[C@@H]2C=C3CC[C@@H]4[C@@H](CC[C@]5(C)[C@H](c6ccc(=O)oc6)CC[C@@]45O)[C@@]3(C)CC2)[C@H](O)[C@H](O)[C@H]1O here?
A: The Potency was 29.6 nM (active).

Q: For CN1CCN(c2ccc([N+](=O)[O-])c3no[n+]([O-])c23)CC1, which Potency is on record?
A: Its Potency is 23500 nM (active).

Q: With c1cc2c(cc1[C@H]1OC[C@H]3[C@H]1CO[C@H]3c1ccc3c(c1)OCO3)OCO2 as the compound, how does the Potency read?
A: The Potency was “inactive”.

Q: For CC[C@@]1(O)C(=O)OCc2c1cc1n(c2=O)Cc2cc3ccccc3nc2-1, which Potency is on record?
A: The Potency was 264 nM (active).

Q: For CCOC(=O)Nc1ccc(NCc2ccc(F)cc2)cc1N, which Potency is on record?
A: Its Potency is “inactive”.

Q: With CC(C)(O)C=CC(=O)[C@](C)(O)[C@H]1[C@H](O)C[C@]2(C)[C@@H]3CC=C4[C@@H](C=C(O)C(=O)C4(C)C)[C@]3(C)C(=O)C[C@@]12C as the compound, how does the Potency read?
A: Its Potency is 105 nM (active).

Q: For CCN1C[C@]2(OC(=O)c3ccccc3NC(C)=O)CC[C@H](OC)[C@@]34[C@H]5CC6[C@@H](OC)C[C@](O)(C(C[C@@H]23)[C@@H]14)[C@@]5(O)[C@@H]6OC, which Potency is on record?
A: Its Potency is “inactive”.

Q: For CC=C(C)C(=O)O[C@H]1C(C)=C2[C@@H]3OC(=O)[C@@](C)(O)[C@@]3(O)[C@@H](OC(=O)CCC)C[C@](C)(OC(C)=O)[C@@H]2[C@@H]1OC(=O)CCCCCCC, which Potency is on record?
A: Its Potency is 264 nM (active).

Q: With CC(C)N[C@@H]1CCn2c(=O)[nH]c3cccc(c32)[C@@H]1O as the compound, how does the Potency read?
A: The Potency was 9350 nM (active).

Q: For COc1cc([C@@H]2c3cc4c(cc3[C@@H](O)C3COC(=O)C32)OCO4)cc(OC)c1O (stereo not given in full), which Potency is on record?
A: The Potency was 33.2 nM (active).

Q: With N#C[C@H](O[C@@H]1O[C@H](CO[C@@H]2O[C@H](CO)[C@H](O)[C@H](O)[C@H]2O)[C@H](O)[C@H](O)[C@H]1O)c1ccccc1 as the compound, how does the Potency read?
A: The Potency was 20900 nM (active).

Q: For O=C(O)CNC(=O)c1c(O)c2ccccc2n(Cc2ccccc2)c1=O, which Potency is on record?
A: Its Potency is “inactive”.

Q: With CC[C@@H](C(N)=O)N1CCCC1=O as the compound, how does the Potency read?
A: Its Potency is “inactive”.

Q: With CC(C)N(CCNC(=O)CN1CCCC1=O)C(C)C as the compound, how does the Potency read?
A: Its Potency is “inactive”.

Q: With C[C@@H]1[C@H](O)[C@@H](C)C=CC=CCCC=CC=CC=CC=C[C@H](O[C@H]2O[C@@H](C)[C@H](O)[C@@H](N)[C@@H]2O)CC2O[C@](O)(C[C@@H](O)[C@H](O)CC[C@@H](O)C[C@@H](O)C[C@@H](O)CC(=O)O[C@H]1C)C[C@H](O)[C@H]2C(=O)O as the compound, how does the Potency read?
A: Its Potency is “inactive”.

Q: With CCCC[N+]1(C)[C@H]2CC(OC(=O)[C@H](CO)c3ccccc3)C[C@H]1[C@H]1O[C@H]12 (stereo not given in full) as the compound, how does the Potency read?
A: Its Potency is “inactive”.

Q: With Cc1[nH]nc2ccc(-c3cncc(OC[C@@H](N)Cc4c[nH]c5ccccc45)c3)cc12 as the compound, how does the Potency read?
A: Its Potency is 1480 nM (active).

Q: With C[C@]12COC(=O)C[C@@H]1CC[C@@H]1[C@H]2CC[C@@]2(C)[C@H]1CC[C@]2(C)O as the compound, how does the Potency read?
A: The Potency was “inactive”.

Q: With Cc1ccccc1-n1c(Cn2ncc3c(N)ncnc32)nc2cccc(C)c2c1=O as the compound, how does the Potency read?
A: The Potency was 418 nM (active).
